Reference: article PMC12864922, “TDP-43 directly inhibits mRNA accumulation in neurites through modulation of mRNA stability”
Over roughly 9,900 sequences, “r (bound/input frequency ratio)” has its median near 0.7; the highest 2% begin near 6.5. This excerpt belongs to a sample that is enriched for the highest values.

B1: ENSMUSG00000004113.139|Cacna1b|48:52;226:230 (ssRNA)
RNA: GGGAGUUCUACAGUCCGACGAUCGCUUCGAUAUCCGCAUGCUACACCAGUGAUCUCACGUCUCUUGUGGUCUUGGAGUCAAAUAGCACAUCAUACUAGAGAUGCGCUCAAGGGCCUGCCUUUCACCUACACUGUCACCAUAACAGGGACCAAAUCUGGAGGAUGUCCUUGCUGUUGAUUCUGGUUUUCAGUCACAACACUUUCACUGUUUGUCAUUUCUAUGUAGUUGAUCUAGAAAAAGCAGAAAUCAAAACAGGAAAGGAAAUGUUACACAAACUUUAAAAAAAAAGUCAACAUGUAGGAACUCUUGCGGUCGCACUAGUGUGGAAUUCUCGGGUGUCAAGG
B2: ENSMUSG00000031028.90|Tub|13:17;146:150 (ssRNA)
RNA: GGGAGUUCUACAGUCCGACGAUCGCUUCGAUAUCCGCAUGCUAGGCACUCAAGCUCAUACUAGAAAAAGCUCUGGUGGUCAGCAGAAAGCACUCCCACUUCAAAAGGGCCCAUUAGGCCCAAAGGGGGUUAGGAGUGGUAGGGAUAGGUGCGUGGCAGGUCCCUGCUAGGAUUGCAGGGGCCUGGCCAACACAAUUAGCUGGAGGCUUAGAAUGCUAGCUCAUUUGUUGCUACAGAUUUGCCCAGUGCUUGCACACGUAAGAACCCAGCUCUCAAGGCCAAAUAUCUGAGUGGAUGGGGAUGACUCUUGCGGUCGCACUAGUGUGGAAUUCUCGGGUGUCAAGG
B3: ENSMUSG00000061578.112|Ksr2 (ssRNA)
RNA: GGGAGUUCUACAGUCCGACGAUCGCUUCGAUAUCCGCAUGCUAACCCUUCUCCCAUUUUGUAAGAACACUGUUCUAACUCACCUCAUGCCCACGCUACCCUGGGCAACUGGAGAACACCAUAGCGUUUCAGCUGAUGUGACAUUUGGUGUGACCUUUACCAGUUCACCAUCAUUCAUGGCUUCCCCCAAAGUCCCGAGUCCUGAGAACCGGGGCUGUGGCAAGAGAGUUCUGGUGUGUUCUCUCUGUGGGGCUAGCAAUGCCGGGGUUAAGUUCUCCCUCGGUGAUGGAGACGGUCCUGGGUACUCUUGCGGUCGCACUAGUGUGGAAUUCUCGGGUGUCAAGG
B4: ENSMUSG00000090935.58|Synj2bp (ssRNA)
RNA: GGGAGUUCUACAGUCCGACGAUCGCUUCGAUAUCCGCAUGCUACACAGGUUACCAGUGCAGAAUGGACCUAUAGUACAUCGAGGUGAAGGAGAGCCAAGUGGAGUUCCUGUAGCUAUGGUGCUGCUACCAGUGUUUGCCCUCACCAUGGUAGCAGUUUGGGCCUUCGUGAGAUACCGAAAGCAGCUUUGAAAUGCUUGCUGUCUUCCAGUGUGUCCAAUGAACUCUCUCUCUCACUCACCAUCUCUGACAUCCUCCCAUAUUCUUUCUCCUCCACAUAGCCAAUACAAGAUUUAAAGUGACUGCUCUUGCGGUCGCACUAGUGUGGAAUUCUCGGGUGUCAAGG
B5: ENSMUSG00000042529.499|Kcnj12 (ssRNA)
RNA: GGGAGUUCUACAGUCCGACGAUCGCUUCGAUAUCCGCAUGCUACUGGACCAUGUACAGGGCUCCCUGGGGCUUGUCCUCAGGGGCAGAGAAGGACAUGGUGGCAGCAGCACUGAGAACAGGAGCAUGGCCUCUCUCAGACCCCAGGGCAGUCAUUCAGUCUUUUCCAUGGACACUCCCCACCGCUCCACAUACUGCCUCCGCCUCAUUCUUGGGCUCUUCCUGCCUUGCUGUCUUUCCUUCCACACAGAAGCACCAAGCAUCAUCCAUUCCCAUAGGCAAGCCCAGGGCACUCCCAGAGCUCCCUCUUGCGGUCGCACUAGUGUGGAAUUCUCGGGUGUCAAGG
B6: ENSMUSG00000061578.701|Ksr2 (ssRNA)
RNA: GGGAGUUCUACAGUCCGACGAUCGCUUCGAUAUCCGCAUGCUAUACUCCCAGAUCUGGGGUGAUCUCUUGAGGUGCCUUCCUGUAGUCUCUUGUGUCAUCUUCUUCUAAGACCACUAAUAACACCGCCUUUCUCCUUGAUCCGGGCCUCAGACCUCUUCAGAGAUUCUUUCUCUGAAUGUACGUGGGGGACUCCAACAGAUGUUGGGAGAAGACUCAAUAUGAGCAUACGGGGUCAUUGUUCAAUCCUGUAUCAAGACCUUGGAGUUGUCUAAGGCUGUGGGUUUUAAAUACCUGCUGCAGGCCUCUUGCGGUCGCACUAGUGUGGAAUUCUCGGGUGUCAAGG
B7: ENSMUSG00000032194.16|Kank2 (ssRNA)
RNA: GGGAGUUCUACAGUCCGACGAUCGCUUCGAUAUCCGCAUGCUACAGCCACAAGCCACGCAUCAAACCGUCCCUCCUCCAUCCCUCUGUCCCAUUCUGCCUCGGCAUUCCUCAGCCCCUGAACUUCCCUGAGGGAGCCCUGACAUCUACCAGGCUCAAGCUCCUGGAAGCCUUUCCCAGCACCCUGGGUUCAAAGCCAGAAAGCCAAGCUACAUUCUCCUCCCAGUUGGCACCAGUUGACAACGCCUUGGGUGUGGGUUUCUUGUAAAGAACAUAGAGAACAAUCAGCCGGCAAUUAUGGGAGGCUCUUGCGGUCGCACUAGUGUGGAAUUCUCGGGUGUCAAGG
B8: ENSMUSG00000034801.130|Sos2 (ssRNA)
RNA: GGGAGUUCUACAGUCCGACGAUCGCUUCGAUAUCCGCAUGCUAGGCACUGAGAGGAGCCAGCGCUCGAGGGCGUUCUCACGCCUGACUGAUAGAUACCUUUUUAGGGUGAUGAACUUACACAGAUGCAGAAGAUAUGGGGUGGUGGUCCUGGGUUUUAACCCUCUGACCGUCUUCUAGCUUCUAAUUUUGUUUGGUUUUUACAUCUAGGAGACUUAGGAAUAAUACCCACUGUUCUUAAACUCUUUGAGACCAUGUCUUAAAUGUCAGUAUUUGCUGCUGAAGACAAAAACGGAAAAUAGAAUCUCUUGCGGUCGCACUAGUGUGGAAUUCUCGGGUGUCAAGG
B9: ENSMUSG00000031028.491|Tub (ssRNA)
RNA: GGGAGUUCUACAGUCCGACGAUCGCUUCGAUAUCCGCAUGCUACACCCUUUUAAAUGAACAUGGGGUGGUGAUGGUGCCUUAACAAUCUUGACACUAAGGUGAAGCAAGCAAGUAAGGUGUGUGCCUCUGGGAAGACAGGAGUCGGAAGCCAAGGUGUGUGGCAACAGUCUGGAAGAGAGCUUUUGGUAAUCAUACCGUCUUCAGUGACAAGGCAACAAUGCUGUAAAGUGGGUUUGUUUGGUUUUGUUUUUUCUUUCUCUUUUAUGGAAAUGGCAGGUCUAUUUGCCUCAAACGUUAUGUAGCUCUUGCGGUCGCACUAGUGUGGAAUUCUCGGGUGUCAAGG
B10: ENSMUSG00000028439.155|Fam219a (ssRNA)
RNA: GGGAGUUCUACAGUCCGACGAUCGCUUCGAUAUCCGCAUGCUAGCCAUUUCACCCUAGCUCAAAGUCCAGGAGCCAGGCUUCCAGAAAGGCUCUUCAAGAGCAAGCUUAAGGAAAUACAGUGAGCCAAGUGGCUGUAUGAUAUGGUAUGGUAUGGUAUGGUAUGGUAUGGUAUGGUAUGCACAUGUGUGUGCAUGUGUGUGUGCCUGUGUGUGUGCGUGUGCGUGUGUGUAUGUGUGUGCGUGUGUGUGUGUGUGUGUUGUACCCGAGUGUGUGUUGAGCCUAUCUGUCCAGGGAACCAGAUUCUCUUGCGGUCGCACUAGUGUGGAAUUCUCGGGUGUCAAGG
B11: ENSMUSG00000028439.154|Fam219a (ssRNA)
RNA: GGGAGUUCUACAGUCCGACGAUCGCUUCGAUAUCCGCAUGCUACCCAUUGCCAUUUCACCCUAGCUCAAAGUCCAGGAGCCAGGCUUCCAGAAAGGCUCUUCAAGAGCAAGCUUAAGGAAAUACAGUGAGCCAAGUGGCUGUAUGAUAUGGUAUGGUAUGGUAUGGUAUGGUAUGGUAUGGUAUGCACAUGUGUGUGCAUGUGUGUGUGCCUGUGUGUGUGCGUGUGCGUGUGUGUAUGUGUGUGCGUGUGUGUGUGUGUGUGUUGUACCCGAGUGUGUGUUGAGCCUAUCUGUCCAGGGAACCUCUUGCGGUCGCACUAGUGUGGAAUUCUCGGGUGUCAAGG
B12: ENSMUSG00000028439.153|Fam219a (ssRNA)
RNA: GGGAGUUCUACAGUCCGACGAUCGCUUCGAUAUCCGCAUGCUACUGUGCCCCAUUGCCAUUUCACCCUAGCUCAAAGUCCAGGAGCCAGGCUUCCAGAAAGGCUCUUCAAGAGCAAGCUUAAGGAAAUACAGUGAGCCAAGUGGCUGUAUGAUAUGGUAUGGUAUGGUAUGGUAUGGUAUGGUAUGGUAUGCACAUGUGUGUGCAUGUGUGUGUGCCUGUGUGUGUGCGUGUGCGUGUGUGUAUGUGUGUGCGUGUGUGUGUGUGUGUGUUGUACCCGAGUGUGUGUUGAGCCUAUCUGUCCACUCUUGCGGUCGCACUAGUGUGGAAUUCUCGGGUGUCAAGG
B13: ENSMUSG00000058297.516|Spock2|37:41 (ssRNA)
RNA: GGGAGUUCUACAGUCCGACGAUCGCUUCGAUAUCCGCAUGCUAAUCUUACCCCCAGUGUUCCACAGGAGUCGUGACCACCACACAUGGGUGGGCACAGGUCUGCCUUGCUCCAGCCCCCUCCCUUGGUUUCUGUUGGUACCCAUUUGGCUUUUAUCUGCUUUCUGCUUCACCACUAAGUGCGUAGGUGGGGUCUUUUGAUAUCGGCUCCCCAAAGCCCAAGCCCACAGCCCUAGGAGAGAACCAGGGGCCCAUCUUUGACACCUGGGCCAUCACGAGCCCUCCCGCCUGCAGUUGUCCUAGGGCUCUUGCGGUCGCACUAGUGUGGAAUUCUCGGGUGUCAAGG

target: TDP-43 (Homo sapiens, UniProt Q13148 1-414); assay: RNA Bind-n-Seq with designed 260-mer pool; 25 mM Tris-HCl, 150 mM KCl, 3 mM MgCl2, BSA (printed 500 mg/mL), 20 units/mL SUPERase IN; pH not stated; 500 nM RNA pool, 1 h, 4 C; TDP-43 5, 50, 500 nM; high values mean tight binding; conditions: protein: recombinant; tags: SBP (GST cleaved off with PreScission; pGEX-GST-SBP)
Sequence (Q13148 whole entry): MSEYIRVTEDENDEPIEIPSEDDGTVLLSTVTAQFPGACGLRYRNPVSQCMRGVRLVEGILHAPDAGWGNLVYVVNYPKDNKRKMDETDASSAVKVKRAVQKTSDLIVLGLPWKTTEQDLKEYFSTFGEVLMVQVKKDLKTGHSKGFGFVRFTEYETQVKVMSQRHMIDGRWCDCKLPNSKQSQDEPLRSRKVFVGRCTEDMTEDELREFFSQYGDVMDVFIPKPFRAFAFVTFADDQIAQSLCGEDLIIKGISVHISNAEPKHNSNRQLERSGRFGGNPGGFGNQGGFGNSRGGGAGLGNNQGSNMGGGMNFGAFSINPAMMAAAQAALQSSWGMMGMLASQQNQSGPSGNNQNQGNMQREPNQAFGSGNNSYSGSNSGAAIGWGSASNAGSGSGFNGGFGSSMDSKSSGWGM
Procedure, shortened: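 The incubation lasted 1 h at 4 °C and used 500 nM of an in vitro-transcribed 260-nt 3′ UTR oligo pool with recombinant SBP-tagged TDP-43 at 5, 50 or 500 nM immobilized on streptavidin beads. It took place in 25 mM Tris-HCl, 150 mM KCl, 3 mM MgCl2, BSA and SUPERase IN. Bound RNA was washed, eluted with biotin, converted to cDNA, PCR-amplified and sequenced to give R, each oligo's normalized abundance in the bound sample divided by that in input. Two independent protein batches provided the duplicates.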

Row | Binder | binding signal
1 | B1 | 0.174 R (bound/input frequency ratio)
2 | B2 | 1.27 R (bound/input frequency ratio)
3 | B3 | 0.565 R (bound/input frequency ratio)
4 | B4 | 1.69 R (bound/input frequency ratio)
5 | B5 | 1.51 R (bound/input frequency ratio)
6 | B6 | 0.292 R (bound/input frequency ratio)
7 | B7 | 1.15 R (bound/input frequency ratio)
8 | B8 | 0.376 R (bound/input frequency ratio)
9 | B9 | 1.97 R (bound/input frequency ratio)
10 | B10 | 7.8 R (bound/input frequency ratio)
11 | B11 | 7.96 R (bound/input frequency ratio)
12 | B12 | 6.09 R (bound/input frequency ratio)
13 | B13 | 0.797 R (bound/input frequency ratio)
